Records with an inconclusive call do not appear. Entries that show only a call come without a potency. The source made the active and inactive calls. The call rests on the fitted dose curve; in most records, active means well fitted inhibition curve with a large enough effect; inconclusive means small, poorly fitted or top-dose-only effect; inactive means flat fitted curve, though single readings scatter.

This assay is described as follows: P-glycoprotein substrates identified in KB-8-5-11 adenocarcinoma cell line, qHTS therapeutic library screen (AID 1346987). Further: nearly all actives have a fitted effect of over 65% in size. Conditions: KB-8-5-11 (P-gp overexpressing) viability, CellTiter-Glo, 72 h; series mostly up to 44.5 µM. The procedure, abridged: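 Compounds are pinned in dose-response onto KB-8-5-11 cells (500 cells/well, colchicine-free medium) and left 72 h at 37 degree C. CellTiter-Glo luminescence then yields AC50 values.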
Regarding `C[C@H]1[C@H](C)CC[C@]2(C(=O)O)CC[C@]3(C(=O)O)C(=CCC4[C@@]5(C)CC[C@H](O[C@@H]6O[C@H](C)[C@@H](O)[C@H](O)[C@H]6O)C(C)(C)C5CC[C@]43C)[C@H]12` (some centres not stated), the Potency entry is “inactive”.

Take `CC(C)CNC(=O)/C=C/CCCCc1ccc2c(c1)OCO2`: the Potency entry was “inactive”.

Regarding `C[C@@H]1O[C@@H](O[C@H]2[C@H](O)[C@@H](O)[C@H](OC[C@H]3O[C@@H](OC(=O)[C@]45CCC(C)(C)C[C@H]4C4=CCC6[C@@]7(C)C[C@H](O)[C@H](O[C@@H]8O[C@H](CO)[C@@H](O)[C@H](O)[C@H]8O)[C@@](C)(C(=O)O)C7CC[C@@]6(C)[C@]4(C)CC5)[C@H](O[C@@H]4O[C@H](CO)[C@@H](O)[C@H](O)[C@H]4O)[C@@H](O)[C@@H]3O)O[C@@H]2CO)[C@H](O)[C@H](O)[C@H]1O` (some centres not stated), the outcome is “inactive [at 9.29 µM]”.

`C=C1C[C@@]23CC[C@@H]4[C@](C)(C(=O)O)CCC[C@@]4(C)C2=CC[C@H]1C3`: the Potency entry is “inactive”.

For the compound `C[C@@H]1CC[C@]2(C)C3(C)CC[C@@]2(OC3=O)[C@@]12C[C@H](c1ccoc1)OC2=O`, the Potency result is “inactive”.

Consider `CC(=O)OCC(=O)O[C@@H]1[C@H]2[C@@H](OC(=O)c3ccccc3)[C@@H](C)C[C@]2(O)[C@H](OC(C)=O)C2(C)[C@H]3CC(C)(C)C(=O)[C@@H]3CC1(OC(C)=O)[C@@H]2OC(C)=O` (some centres not stated), for which the Potency result is “inactive”.

On to `CC1(C)CC[C@]2(C(=O)O)CC[C@]3(C)C(=CCC4[C@@]5(C)CCC(O[C@@H]6OC[C@H](O)[C@H](O)[C@H]6O[C@@H]6O[C@H](CO)[C@@H](O)[C@H](O)[C@H]6O)[C@@](C)(CO)C5CC[C@]43C)[C@@H]2C1` (some centres not stated), for which the Potency result is “inactive”.
